Measurements: PubChem BioAssay (EPA / NIEHS)
“And” between values parts separate entries of the source, which are not always exact repeats. Equal entries are not always repeated. More than one record can exist for a structure, and the calls need not agree. The source made the active and inactive calls. Rule for the calls: active = hit-call score of the fitted dose curve at least 0.9, where 1 is the maximum; inactive = score below 0.9.

What follows are compounds tested on Interleukin-8 (IL8), CXCL8 (gene 3576) (assay: BSK_BE3C_IL8: BioMAP Diversity Plus: BE3C Assay for Interleukin-8 (IL8) Biomarker Activity (AID 2284280)). Conditions: primary human bronchial epithelial cells.
Method in brief: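 Primary human bronchial epithelial cells (BE3C system) exposed 24 h; IL-8 measured by ELISA and fitted in positive direction versus DMSO. Overt cytotoxicity assessed by SRB total-protein staining in parallel cultures.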

SMILES	AC50	outcome
O=C(CC(=O)C(F)(F)C(F)(F)C(F)(F)F)c1cccs1	48.2 µM (active) and 55.2 µM (active)	–
O=P(O)(O)CCC(F)(F)C(F)(F)C(F)(F)C(F)(F)C(F)(F)C(F)(F)C(F)(F)C(F)(F)F	–	inactive
O=C(O)C(F)(F)OC(F)(F)C(F)(F)OC(F)(F)C(F)(F)OC(F)(F)C(F)(F)C(F)(F)C(F)(F)F	6.28 µM (active) and 6.03 µM (active)	–
C=CC(=O)OCCC(F)(F)C(F)(F)C(F)(F)C(F)(F)C(F)(F)C(F)(F)C(F)(F)C(F)(F)F	–	inactive
Oc1ccc(Cc2ccccc2O)cc1	–	inactive
O=S(=O)(O)C(F)(F)C(F)(F)C(F)(F)C(F)(F)C(F)(F)C(F)(F)C(F)(F)C(F)(F)C(F)(F)C(F)(F)F	–	inactive
OCC(F)(F)C(F)(F)C(F)(F)C(F)(F)C(F)(F)C(F)(F)C(F)(F)C(F)(F)C(F)(F)C(F)(F)C(F)(F)F	224 nM (active)	inactive
Oc1c(Cl)cc(Cl)cc1Sc1cc(Cl)cc(Cl)c1O	11.7 µM (active) and 11.1 µM (active)	–
O=C(O)CCC(F)(F)C(F)(F)C(F)(F)C(F)(F)C(F)(F)C(F)(F)F	–	inactive
O=C1NS(=O)(=O)c2ccccc21	–	inactive
CN(Cc1cnc2nc(N)nc(N)c2n1)c1ccc(C(=O)N[C@@H](CCC(=O)O)C(=O)O)cc1	–	inactive
O=P(O)(O)CCC(F)(F)C(F)(F)C(F)(F)C(F)(F)C(F)(F)C(F)(F)F	–	inactive
CN(CCO)S(=O)(=O)C(F)(F)C(F)(F)C(F)(F)C(F)(F)C(F)(F)C(F)(F)C(F)(F)C(F)(F)F	–	inactive
O=C(O)CCC(F)(F)C(F)(F)C(F)(F)C(F)(F)C(F)(F)F	–	inactive
CCCCCCCCCCCC	9520 nM (active)	inactive

The compounds below were run on Epidermal growth factor receptor (EGFR), EGFR (gene 1956) (assay: BSK_BE3C_EGFR: BioMAP Diversity Plus: BE3C Assay for Epidermal growth factor receptor (EGFR) Biomarker Activity (AID 2284281)). Conditions: primary human bronchial epithelial cells.
Method in brief: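 Human primary bronchial epithelial cells (BE3C system) dosed with chemicals; EGFR measured by ELISA at 24 h, fitted in the positive direction relative to DMSO. Cytotoxicity tracked in parallel cultures by SRB total-protein staining.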

SMILES	AC50	outcome
O=C(CC(=O)C(F)(F)C(F)(F)C(F)(F)F)c1cccs1	30 µM (active) and 20.5 µM (active)	–
O=P(O)(O)CCC(F)(F)C(F)(F)C(F)(F)C(F)(F)C(F)(F)C(F)(F)C(F)(F)C(F)(F)F	–	inactive
O=C(O)C(F)(F)OC(F)(F)C(F)(F)OC(F)(F)C(F)(F)OC(F)(F)C(F)(F)C(F)(F)C(F)(F)F	–	inactive
C=CC(=O)OCCC(F)(F)C(F)(F)C(F)(F)C(F)(F)C(F)(F)C(F)(F)C(F)(F)C(F)(F)F	–	inactive
Oc1ccc(Cc2ccccc2O)cc1	–	inactive
O=S(=O)(O)C(F)(F)C(F)(F)C(F)(F)C(F)(F)C(F)(F)C(F)(F)C(F)(F)C(F)(F)C(F)(F)C(F)(F)F	–	inactive
OCC(F)(F)C(F)(F)C(F)(F)C(F)(F)C(F)(F)C(F)(F)C(F)(F)C(F)(F)C(F)(F)C(F)(F)C(F)(F)F	–	inactive
Oc1c(Cl)cc(Cl)cc1Sc1cc(Cl)cc(Cl)c1O	4.89 µM (active) and 4.9 µM (active)	–
O=C(O)CCC(F)(F)C(F)(F)C(F)(F)C(F)(F)C(F)(F)C(F)(F)F	–	inactive
O=C1NS(=O)(=O)c2ccccc21	–	inactive
CN(Cc1cnc2nc(N)nc(N)c2n1)c1ccc(C(=O)N[C@@H](CCC(=O)O)C(=O)O)cc1	–	inactive
O=P(O)(O)CCC(F)(F)C(F)(F)C(F)(F)C(F)(F)C(F)(F)C(F)(F)F	–	inactive
CN(CCO)S(=O)(=O)C(F)(F)C(F)(F)C(F)(F)C(F)(F)C(F)(F)C(F)(F)C(F)(F)C(F)(F)F	–	inactive
O=C(O)CCC(F)(F)C(F)(F)C(F)(F)C(F)(F)C(F)(F)F	–	inactive
CCCCCCCCCCCC	5.07 µM (active)	inactive

Each compound was assayed on Matrix Metallopeptidase 9 (MMP9), MMP9 (gene 4318) (assay: BSK_BE3C_MMP9: BioMAP Diversity Plus: BE3C Assay for Matrix Metallopeptidase 9 (MMP9) Biomarker Activity (AID 2284283)). Conditions: primary human bronchial epithelial cells.
Method in brief: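 BE3C, human bronchial epithelial primary cells; 24 h post-dose; MMP-9 by ELISA; positive fit vs DMSO; SRB (0.1%, TCA-fixed, 560 nm) parallel cytotox.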

SMILES	AC50	outcome
O=C(CC(=O)C(F)(F)C(F)(F)C(F)(F)F)c1cccs1	18.5 µM (active)	–
O=P(O)(O)CCC(F)(F)C(F)(F)C(F)(F)C(F)(F)C(F)(F)C(F)(F)C(F)(F)C(F)(F)F	–	inactive
O=C(O)C(F)(F)OC(F)(F)C(F)(F)OC(F)(F)C(F)(F)OC(F)(F)C(F)(F)C(F)(F)C(F)(F)F	5.94 µM (active) and 4.69 µM (active)	–
C=CC(=O)OCCC(F)(F)C(F)(F)C(F)(F)C(F)(F)C(F)(F)C(F)(F)C(F)(F)C(F)(F)F	–	inactive
Oc1ccc(Cc2ccccc2O)cc1	–	inactive
O=S(=O)(O)C(F)(F)C(F)(F)C(F)(F)C(F)(F)C(F)(F)C(F)(F)C(F)(F)C(F)(F)C(F)(F)C(F)(F)F	9.67 µM (active) and 13.3 µM (active)	–
OCC(F)(F)C(F)(F)C(F)(F)C(F)(F)C(F)(F)C(F)(F)C(F)(F)C(F)(F)C(F)(F)C(F)(F)C(F)(F)F	229 nM (active) and 222 nM (active)	–
Oc1c(Cl)cc(Cl)cc1Sc1cc(Cl)cc(Cl)c1O	2.09 µM (active) and 1.25 µM (active)	–
O=C(O)CCC(F)(F)C(F)(F)C(F)(F)C(F)(F)C(F)(F)C(F)(F)F	–	inactive
O=C1NS(=O)(=O)c2ccccc21	–	inactive
CN(Cc1cnc2nc(N)nc(N)c2n1)c1ccc(C(=O)N[C@@H](CCC(=O)O)C(=O)O)cc1	–	inactive
O=P(O)(O)CCC(F)(F)C(F)(F)C(F)(F)C(F)(F)C(F)(F)C(F)(F)F	–	inactive
CN(CCO)S(=O)(=O)C(F)(F)C(F)(F)C(F)(F)C(F)(F)C(F)(F)C(F)(F)C(F)(F)C(F)(F)F	–	inactive
O=C(O)CCC(F)(F)C(F)(F)C(F)(F)C(F)(F)C(F)(F)F	–	inactive
CCCCCCCCCCCC	9.27 µM (active) and 9.14 µM (active)	–
